DT40 TDP1 no CPT: qHTS for Inhibitors of human tyrosyl-DNA phosphodiesterase 1 (TDP1): qHTS in cells in absence of CPT | DT40 Tdp1-/- hTDP1 cells, no CPT, ATP luminescence, 48 h | Potency, µM (top dose mostly 46.2 µM), for inactives: at the highest dose activity change, negative = growth inhibition, most hits filed as inhibitors | hit rate 15% among 420,000 | AID 686978, 2013; note: nearly all actives have a fitted effect of over 55% in size
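Seeded 400 DT40-hTDP1 cells/well (vehicle DMSO, no 20 nM CPT); pinned compounds; ≥48 hr at 37 °C; CellTiter-Glo luminescence as viability measure.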
TDP1 cell CPT: growth inhibition of DT40 Tdp1-/-;hTDP1 cells with camptothecin (screen for TDP1 inhibitors); chicken DT40 Tdp1-/-;hTDP1 cells + 20 nM CPT, ATP luminescence, 48 h; Potency, µM (series often up to 46.2 µM), without a hit: top-dose activity change, negative = growth inhibition, usual class: inhibitors; hit rate 12% among 420,000; AID 686979; note: nearly all actives have a fitted effect of over 55% in size
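Chicken DT40 Tdp1-/- cells complemented with human TDP1, 400 cells/well, exposed to compounds plus 20 nM camptothecin for at least 48 h at 37 C; viability read as ATP content by CellTiter-Glo luminescence.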
TDP1 inh: inhibitors of human tyrosyl-DNA phosphodiesterase TDP1. recombinant TDP1, AlphaScreen DNA substrate cleavage. Potency, µM (highest dose often 130 µM), without a hit: at the highest dose activity change, negative = inhibition, usual class: inhibitors. hit rate 0.28% among 350,000. AID 485290; note: nearly all actives have a fitted effect of over 40% in size
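Tdp1 1 nM final; 15 min RT w/ cpd; substrate 15 nM, 5 min; beads 10 ug/ml, 10 min; AlphaScreen read. Neg ctrl: no enzyme.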
Gal4-VP16 FLuc: inhibits Gal4-VP16 luciferase reporter, ROR gamma counter-screen; Drosophila S2 Gal4-VP16 UAS-luciferase, luminescence, 20 h; Potency, µM (series often up to 53.6 µM), inactives show at the highest dose activity, negative = inhibition, most hits filed as inhibitors; hit rate 3.5% among 310,000;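 note: Gal4-VP16 expression switched on by copper sulfate through the metallothionein promoter; nearly all actives have a fitted effect of over 50% in size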
RORgamma inh: inhibitors of mouse ROR gamma transcriptional activity; P51450; Drosophila S2 Gal4-RORgamma UAS-luciferase reporter, 20 h; Potency, µM (top dose mostly 53.6 µM), for inactives: at the top dose activity change, negative = inhibition, usual class: inhibitors; hit rate 5.4% among 310,000; AID 2551; note: nearly all actives have a fitted effect of over 60% in size
Target sequence (P51450 whole entry, looked up, the tested form may be a part): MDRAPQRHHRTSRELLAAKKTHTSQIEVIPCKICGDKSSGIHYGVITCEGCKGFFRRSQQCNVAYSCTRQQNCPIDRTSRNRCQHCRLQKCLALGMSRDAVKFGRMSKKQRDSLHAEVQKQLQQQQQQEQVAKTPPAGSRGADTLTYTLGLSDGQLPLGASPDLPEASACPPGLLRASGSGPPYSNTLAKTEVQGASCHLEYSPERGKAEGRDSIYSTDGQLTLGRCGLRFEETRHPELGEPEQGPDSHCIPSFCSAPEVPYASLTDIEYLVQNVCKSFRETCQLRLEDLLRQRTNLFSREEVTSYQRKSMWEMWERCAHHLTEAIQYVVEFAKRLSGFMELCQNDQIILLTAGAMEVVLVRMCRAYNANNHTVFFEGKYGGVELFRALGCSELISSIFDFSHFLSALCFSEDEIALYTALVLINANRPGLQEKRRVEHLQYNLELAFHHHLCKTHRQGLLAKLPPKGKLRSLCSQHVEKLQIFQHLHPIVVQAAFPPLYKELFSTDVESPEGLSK
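Using a luciferase readout, inhibitors were identified by reduced reporter activity in Drosophila cells coexpressing a copper-inducible Gal4–ROR gamma fusion and UAS-driven Photinus luciferase, incubated 20 hr after 700 uM copper sulfate.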
An asterisk follows results filed as active; ? = inconclusive; · = not tested or not shown; [ ] = dose if it differs, or a comment. Compounds with a hit are over-represented: about 19% of the library has one in this group of screens. Calls come from the whole dose curve; as a rule, active = well fitted curve in the direction sought with a large enough effect; inconclusive = small, poorly fitted or top-dose-only effect, or another doubt; inactive = no such curve, though single readings can be large; an effect the other way counts as inactive or inconclusive. % is set by controls: 0 for no effect and ±100 for the full control effect; potency is the fitted concentration of half-maximal effect.

SMILES | DT40 TDP1 no CPT | TDP1 cell CPT | TDP1 inh | Gal4-VP16 FLuc | RORgamma inh
COC(=O)/C=C1\OC(C2CC2)c2ccccc21 (stereo not drawn) | 16µM* | 8.2µM* | · | · | ·
Cc1ccc(S(=O)Cc2ccc(C(=O)NC3CCCCCC3)o2)cc1 (stereo not drawn) | 16µM* | ? | 2% | · | ·
COc1ccccc1CNc1ncncc1-c1ccccc1Cl | -10% | 3% | · | -3% | -6%
Cc1ccccc1CN1CCN(S(=O)(=O)c2cccs2)CC1 | ? | -9% | 3% | -23%[10 µM] | 23%
Cc1ccc(NC(=O)CC2SC(=O)N(c3ccccc3)C2=O)cc1 (stereo not drawn) | 7.3µM* | 9.2µM* | 10% | ? | ?
Cc1cc(=O)n2[nH]c(N)c(N=Nc3ccccc3)c2n1 | 29µM* | ? | 3% | -23% | ?
O=C(CN1CCN(Cc2ccccc2F)C1=O)NC1CCCC1 | -21% | -3% | 5% | 0%[10 µM] | -5%
Cc1nnc2sc(SCc3ccc(Cl)cc3)nn2c1=O | 10% | 1% | 5% | 20% | -11%
COc1ccccc1CN(Cc1cccnc1)S(=O)(=O)c1ccc(-n2cnnn2)c(OC)c1 | 21µM* | -2% | · | -14% | 15%
Cc1ccc(OCC(=O)Nc2cccc(-c3nnc(-c4ccccc4)o3)c2)c(C)c1 | 12µM* | 12µM* | -8% | 0% | ?
COc1ccc(O)c(/C=N/NC(=S)Nc2cccnc2)c1 | 18µM* | ? | 3% | -23% | 6.3µM*
O=C(c1cccs1)N(CC1CCCO1)c1nc(-c2ccccc2)cs1 (stereo not drawn) | ? | 21µM* | 1% | -1% | 5%[10 µM]
CCCCNC1=CC(=O)C(NCCCC)=CC1=O | 16µM* | 23µM* | · | · | ·
COc1cc(OC)c2c(-c3ccccc3)cc(=O)oc2c1C(CCN1CCOCC1)c1ccc2c(c1)OCO2 (stereo not drawn) | ? | 15µM* | 4%[56.1 µM] | ? | -44%[40.7 µM]
CC(C)C[C@H](NC(=O)c1nc[nH]c1C(=O)NCC(=O)OC(C)(C)C)C(=O)OCc1ccccc1 | ? | ? | 7% | 18µM* | 4µM*
CCC(c1nnc(SCc2nc3ccccc3s2)n1Cc1ccccc1)N(C)C (stereo not drawn) | ? | -26% | 4% | 11% | 21%
COc1ccc(N2CSC3=C(C#N)C(c4cc(OC)ccc4OC)CC(=O)N3C2)c(OC)c1 (stereo not drawn) | ? | ? | 9% | ? | ?
CCOC(=O)CSc1nc2ccc(NC(=O)c3cccc(F)c3)cc2s1 | -27% | -21% | -2% | · | ·
COc1cccc(/C=N/NC(=O)c2nc(-c3ccccc3)cc(-c3ccccc3)n2)c1O | 9.2µM* | 12µM* | ? | -10% | 27%
O=c1cc(O)sc2ccccc12 | -9% | -7% | -11% | -2% | ?
O=C(COC(=O)c1ccccc1C(=O)OCC(=O)NCCc1c[nH]c2ccccc12)NCCc1c[nH]c2ccccc12 | 23µM* | ? | 6% | · | ·
CCOC(=O)c1ccccc1NC(=O)c1cc2sccc2n1C | -29% | 0% | 1% | -2% | 35%
COC(=O)c1c(-c2cccs2)csc1NC(=O)c1ccc(C(C)(C)C)cc1 | 15µM* | 16µM* | -12% | · | ·
N#Cc1ccccc1Cn1cc(C#N)c2ccccc21 | -15% | -6% | 5% | 3% | 36%
CCCn1c(N2CCN(C(=O)NCc3ccccc3)CC2)nc2ccccc21 | ? | 0% | · | 3% | 17%
SMILES | DT40 TDP1 no CPT | TDP1 cell CPT | TDP1 inh | Gal4-VP16 FLuc | RORgamma inh
O=c1[nH]c(/C(=N\O)c2ccccc2)no1 | 15µM* | ? | 2% | ? | ?
COc1ccc(C(CNC(=O)c2cccc3cccnc23)N(C)C)cc1 (stereo not drawn) | ? | -13% | 5% | -15% | -6%
COc1ccc(CNC(=O)c2cc(S(=O)(=O)N3CCCCC3)ccc2Cl)cc1OC | 18µM* | ? | 0% | · | ·
CCNC(=S)N1CCN(c2ccccn2)CC1 | -23% | 26% | 0% | -2% | -40%
Brc1ccc(-c2nnc(-c3ccccc3)c(N3CCSCC3)n2)cc1 | 26µM* | ? | 5% | 6% | 6%
COc1ccc(C(O)(C(C)C)C(CN2CCOCC2)c2ccc(Cl)cc2)cc1 (stereo not drawn) | 18µM* | ? | · | -5% | -3%
CCOC(=O)n1c(SCC(N)=O)nc2ccccc21 | 5% | 1% | 6% | -6% | -2%
COc1ccccc1N1C(=O)C2C(C(=O)c3ccccc3)=NN(c3ccc(Br)cc3)C2C1=O (stereo not drawn) | -27% | -1% | 0% | 0% | -26%
COc1ccc(NC(=O)Cn2cc(C(=O)c3ccco3)c3ccccc32)cc1 | ? | ? | 5% | 1% | 1%
O=C1NC(=O)C(Cc2cccc(Oc3ccccc3)c2)S1 (stereo not drawn) | -11% | ? | · | 5% | 11%
COCc1nc2ccccc2n1Cc1ccccc1C | ? | ? | 4% | 9% | ?
CCOc1ccccc1NC(=S)N1CCCc2ccccc21 | 9% | -29% | 5% | -5% | 3%
COc1ccc(CCNC(=O)C(=O)NCC(c2ccco2)S(=O)(=O)c2cccs2)cc1 (stereo not drawn) | 13µM* | 13µM* | 3% | · | ·
CC(=O)N/C(=C\c1cccc([N+](=O)[O-])c1)C(=O)NC1CCCCC1 | -28% | 3% | 3% | 7% | 1%
CCn1cc(C(=O)NCCC(C)C)c(=O)c2cc(S(=O)(=O)N3CCCCC3)ccc21 | ? | 23µM* | 2% | 2% | 0%
CCN(CC)S(=O)(=O)c1cccc(-c2nnc(SCC(=O)c3cc(C)n(C)c3C)o2)c1 | 21µM* | 21µM* | 9% | 3% | 2%[10 µM]
C=CCn1c(SCC(=O)/C(C#N)=C(\C)N)nc2sc(CC)cc2c1=O | 21µM* | 21µM* | 3% | -4% | 35%
CCCN(CC1CC1)C(=S)NC(=O)c1cc(Br)ccc1Cl | 16µM* | ? | -2% | · | ·
COCCN(CCOC)CC(O)COC(c1ccccc1)c1ccccc1 (stereo not drawn) | 15µM* | 0% | 0% | -8% | 4%
CCCN(CC1CC1)C(=S)NC(=O)C1CC1 | -9% | 0% | -5% | 13µM* | 4µM*
Cc1cccnc1NC(=O)Nc1ccc(Cl)cc1 | 19% | -3% | · | -3% | ?
O=C(Oc1cccc2ccccc12)c1ccncc1 | -8% | 14% | 2% | -17% | 0%
O=C(c1ccco1)N1CC2(CC(c3ccc(Cl)cc3)=NO2)CN1Cc1ccc(Br)cc1 (stereo not drawn) | ? | 21µM* | · | · | ·
COc1cc2[nH]c(=S)n(Cc3cccs3)c(=O)c2cc1OC | ? | ? | 0% | -15% | ?
Cc1ccc(-c2nc(=Nc3ccccc3)sn2-c2ccccc2)cc1 | 3.2µM* | 3.5µM* | 2% | · | ·

High-throughput results (PubChem BioAssay)
